# From PubChem BioAssay AID651965 (National Center for Advancing Translational Sciences (NCATS), 2013)
# Among all 340,000 compounds or so, about 6,400 (1.9%) were called active. Roughly 4% stayed inconclusive and do not appear here. The call rests on the fitted dose curve; in most records, active means well fitted falling curve with a large enough effect; inconclusive means small, poorly fitted or top-dose-only effect; inactive means no such curve, though single readings can be large or run the other way. The list comes from a sample in which actives are over-represented; it also holds similar structures and randomly drawn compounds. Where a call stands in place of a potency, no number is given.
# Biological target: ATP-dependent Clp protease proteolytic subunit (Bacillus subtilis (strain 168)) (UniProt P80244)
# Experiment: qHTS Assay for Activators of ClpP; further: the source files actives as falling curves though it sought activators and does not explain the sign; nearly all actives have a fitted effect of over 65% in size
# Details: purified B. subtilis ClpP, FRET peptide cleavage, 20 min; series mostly up to 57.5 µM
# Summary of the method: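 Purified B. subtilis ClpP, 10 microg/mL final in Tris/HCl pH8 with KCl, BSA, glycerol and Tween-20, cleaved an Abz/nitrotyrosine-quenched decapeptide. Fluorescence (ex 320, em 430) was read at 0 and 20 min at room temperature. Delta was normalized to 5.8 microM ADEP and DMSO/no-enzyme controls.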
# Potency means the concentration at half of the fitted maximal effect.
# Sequence of ATP-dependent Clp protease proteolytic subunit (Bacillus subtilis (strain 168)) (P80244 whole entry, looked up): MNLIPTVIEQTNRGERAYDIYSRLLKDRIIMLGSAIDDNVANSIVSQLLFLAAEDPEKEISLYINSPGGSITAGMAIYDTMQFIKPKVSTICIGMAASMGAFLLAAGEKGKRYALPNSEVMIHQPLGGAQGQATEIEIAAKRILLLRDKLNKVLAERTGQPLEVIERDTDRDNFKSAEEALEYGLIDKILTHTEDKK
row,Structure (SMILES),Potency
1,C(=Nc1ccc(/C=C/c2ccnc3ccccc23)cc1)c1cc2c3c(c1)CCCN3CCC2,inactive
2,CC(C)(C)c1ccc(C(=O)C[n+]2cccc3cc(Cl)ccc32)cc1,inactive
3,O=C(COC(=O)c1cc(S(=O)(=O)N2CCOCC2)ccc1Cl)NCCc1ccccc1,inactive
4,O=C(CSC1=Nc2ccccc2C2=NC(CC(=O)NCc3ccco3)C(=O)N12)NCc1ccco1 (centres undefined),inactive
5,CC(C)NC(=O)c1nn(-c2ccccc2F)nc1CO,inactive
6,O=C(Nc1ccc(-c2nc3cc(NC(=O)c4ccccc4Cl)ccc3o2)cc1)c1ccccc1Cl,inactive
7,COC(=O)Cc1c(-c2[nH]c3ccccc3c2CC(=O)OC)[nH]c2ccccc12,28.2 µM (active)
8,Cn1c(NN)nc2sc3c(c2c1=O)CCC3,11.2 µM (active)
9,CCN(CC)CCn1c(N)c(S(=O)(=O)c2ccccc2)c2nc3ccccc3nc21,inactive
10,Cc1cc(NC(C)C)n2c(nc3ccccc32)c1C#N,inactive
11,CC(C)(C)c1nc2ccccc2c(=O)n1N1C(=O)c2ccccc2C1=O,inactive
12,NC(=O)CSC1=Nc2ccccc2C2=NC(CCC(=O)NCc3ccc(F)cc3)C(=O)N12 (centres undefined),28.2 µM (active)
13,COCCNc1nc(Nc2ccccc2Cl)c2sc(-c3ccccc3)cc2n1,inactive
14,COc1ccc(Cn2cccc(NC(=O)Nc3ccc(C#N)cc3)c2=O)cc1,12.6 µM (active)
15,COCCNc1ncnc2c1c(-c1ccccc1)cn2-c1ccc(C)c(Cl)c1,inactive
16,CC(C)(C)OC(=O)N(Cc1ccco1)S(=O)(=O)c1ccccc1Br,inactive
17,COc1ccc(NC(=O)C2Cc3c(-c4ccc(Cl)cc4)ccnc3O2)cc1 (centres undefined),inactive
18,CCN(CC)CCCNC(=O)CCn1nc(-c2ccc(Cl)cc2)ccc1=O,inactive
19,O=c1[nH]cnc2c1c(-c1ccccc1)cn2-c1ccc(F)cc1,inactive
20,NS(=O)(=O)c1ccc(NC(=O)COC(=O)c2c3c(nc4ccccc24)/C(=C\c2ccc4c(c2)OCO4)CCC3)cc1,inactive
21,OC(CBr)CN1CCCCC1 (centres undefined),inactive
22,CC1=C(C(=O)N(C(C)C)C(C)C)CC(CC(=O)NCC2CCCCC2)C(=O)N1Cc1ccccc1 (centres undefined),inactive
23,CCOC(=O)N(C)c1c(CC)nc2c(OCc3ccccc3C(=O)OC)cccn12,inactive
24,CCc1nc2c(OCc3cccc(OC)c3)cccn2c1N(C)C(=O)C(C)C,inactive
25,O=C1C(Sc2cccc(F)c2)=C[C@@]2(O)CC[C@@H](O)[C@]1(Sc1cccc(F)c1)[C@H]2O,inactive

row,Structure (SMILES),Potency
1,CC(=O)Oc1ccc(Cn2c(C)c(C(=O)NCc3ccc(C#N)cc3)sc2=O)cc1,inactive
2,NC(=O)C1CCN(C(=O)COc2ccc3c4c(c(=O)oc3c2)CCC4)CC1,inactive
3,C=CCNC(=O)CSc1nc2sc(C)c(C)c2c(=O)[nH]1,inactive
4,CC1(C(=O)NS(=O)(=O)c2ccc(C#N)cc2)CCN1C(=O)c1ccc(C2CCCCC2)cc1 (centres undefined),inactive
5,CCC(c1nc2ccccc2[nH]1)n1c(=O)c(-c2cccs2)nc2ccccc21 (centres undefined),inactive
6,Cc1cccc(C)c1NC(=O)C(c1cccc2ccccc12)n1c(=O)c(-c2ccco2)nc2ccccc21 (centres undefined),inactive
7,CCOCCCNc1c(CC)c(C)c(C#N)c2nc3ccccc3n12,inactive
8,CCOC(=O)N1CCC(NC(=O)CCc2cn(C)c3ccccc23)CC1,inactive
9,CC1(C)Cc2ccccc2-c2c[nH]c(=O)n21,inactive
10,CN(C)CCNC(=O)c1ccc(-c2cn3c(-c4ccc(Oc5ccccc5)cc4)cnc3cn2)cc1,inactive
11,C[C@@H]1CC2=C(C(=O)OC(C)(C)O2)[C@@H](C2CC2)O1,inactive
12,Nc1nc2c(ncn2[C@@H]2O[C@H](CNS(=O)(=O)N3CCc4ccccc4C3)[C@@H](O)[C@H]2O)c(=O)[nH]1,inactive
13,CCCCC[C@H](C)N1C[C@@H](COCc2ccccc2)Oc2cc(N3CCC[C@@H]3CO)ccc2S1(=O)=O,inactive
14,O=C(NCCN1CCOCC1)c1cc(Sc2cccc(Cl)c2)nc2ccccc12,inactive
15,COC(=O)[C@]12CCCCC=C1N(Cc1ccco1)C(=O)[C@H](CC(=O)NCC1CCCCC1)C2,inactive
16,Cc1ccc(S(=O)(=O)N2[C@@H](Cc3ccccc3)CO[C@H]2CC(=O)OCc2ccccc2)cc1,inactive
17,CCCCCc1c(Cc2ccccc2)ncn1CCc1ccccc1OC,inactive
18,Nc1ccc(-c2nnc(-c3ccc(-c4ccccc4)cc3)o2)cc1,31.6 µM (active)
19,O=C1NC[C@H](Cc2ccc(O)cc2)N(C[C@H]2CCCN2C[C@H](Cc2ccccc2)N2C[C@H](Cc3ccccc3)N(CCc3ccccc3)C(=O)C2=O)C1=O,inactive
20,Cc1ccc(-n2nc(C)c(/C=N/NC(=O)c3cccs3)c2Cl)cc1,inactive
21,COc1ccc(C(NC(=O)C2CCN(CCCc3ccccc3)CC2)c2cccs2)cc1 (centres undefined),inactive
22,O=C(CN1C(=O)c2cccc3cccc(c23)C1=O)N1CCCCC1,14.1 µM (active)
23,O=C(c1cc(C(=O)N2CCN(c3ccc(F)cc3)CC2)cc([N+](=O)[O-])c1)N1CCN(c2ccc(F)cc2)CC1,inactive
24,COc1ccc(C(C)C)cc1-c1ccc2nncn2c1,inactive
25,CC(C)Nc1ccc(-n2nc3ccccc3[n+]2[O-])cc1,28.2 µM (active)

row,Structure (SMILES),Potency
1,COc1ccc(C(C(=O)NCc2ccccc2)n2c(=O)c(-c3ccccc3)nc3ccccc32)cc1 (centres undefined),28.2 µM (active)
2,CCCCCCC1(C)NC(c2ccc3c(c2)OCO3)=CC(c2ccccc2O)N1 (centres undefined),inactive
3,O=C(/C=C/c1ccc(Cl)cc1)Nc1ccc(Br)cn1,25.1 µM (active)
4,COc1ccc(CNc2nc(-c3ccc(Cl)cc3)cc(C(F)(F)F)n2)cc1,inactive
5,CCOC(=O)c1ccc(NC(=O)CNC(=O)c2ccco2)cc1,inactive
6,CC1=CC(C)(C)N(C(=O)CSc2nnc(-c3ccccc3)o2)c2ccc(C)cc21,inactive
7,CCCCCn1nnnc1-c1nc2cc3ccccc3cc2[nH]c1=O,inactive
8,Cc1ccc(C2CCN(C(=S)Nc3cccc(Cl)c3)C2)cc1 (centres undefined),inactive
9,CCOc1ccc(NC(=O)c2ncoc2-c2ccco2)cc1,inactive
10,COC(=O)C[C@@H]1C=C[C@@H](NC(=O)c2cccnc2)[C@@H](CO)O1,inactive
11,O=C(COc1ccccc1C(=O)Nc1ccccc1)Nc1cccc(F)c1,inactive
12,Cc1ccc(C(=O)NCCSc2c(C)[nH]c3ccccc23)cc1C,inactive
13,COC(=O)c1sccc1NC(=O)CCC1CCCC1,inactive
14,CN(C)c1ccc(CSc2ccccc2)cc1,12.6 µM (active)
15,CCCNc1ncnc2c1c(-c1ccccc1)cn2-c1ccc(OCC)cc1,25.1 µM (active)
16,COc1ccc(COC[C@H](CC(C)C)N2CCN(C(=O)c3cccc(C(F)(F)F)c3)CCC2=O)cc1,inactive
17,O=C1OC(c2ccc(Cl)cc2)=N/C1=C\c1cccnc1,3.16 µM (active)
18,CN(C)CCNC(=O)c1cccc(-c2cnc3c(NC=O)cc(-c4cccc(C(F)(F)F)c4)cn23)c1,inactive
19,NNc1nc2c(Cl)cccc2s1,inactive
20,CCOC(=O)c1cc(C#N)c(N2CCCCC2)nc1-c1ccccc1,28.2 µM (active)
21,CCc1nc2ccc(C(=O)N3CCN(S(=O)(=O)CC)CC3)cn2c1N(C=O)CCC(C)C,inactive
22,Fc1cccc(Cc2c(-c3ccc(Cl)cc3)nc3ccc(Cl)cn23)c1,inactive
23,C#Cc1ccc(NC(=O)C2(C)CCN2C(=O)Cc2ccc(-c3ccccc3)cc2)cc1 (centres undefined),inactive
24,NCCCNC(=S)NCCCN(Cc1ccc(Cl)cc1)c1ccc(Br)cn1,inactive
25,O=C(O)Cc1ccc(NC(=O)Nc2cccc3ccccc23)cc1,inactive

row,Structure (SMILES),Potency
1,O=C(CSc1nnc(-c2ccc(NS(=O)(=O)c3ccccc3)cc2)o1)NCC1CCCO1 (centres undefined),inactive
2,COc1ccccc1NC(=S)N1CCC(NC(=O)C23CC4CC(CC(C4)C2)C3)CC1,inactive
3,Cc1csc[n+]1CCC1CCCCC1,inactive
4,O[C@@H]1C[C@H](c2ccccc2)N(Cc2cccs2)C[C@H]1n1cc(C2CC2)nn1,inactive
5,CC(C)C1CC2=C(C(=O)OC(C)(C)O2)C(c2ccc(F)cc2)O1 (centres undefined),inactive
6,CC(C)c1ccc(Cn2c(COc3ccccc3)nc3ccccc32)cc1,inactive
7,CCOc1cc(-c2nc3cc(C)ccn3c2NCC2CCCO2)ccc1O (centres undefined),28.2 µM (active)
8,Cc1cc2cc3n(c2nn1)N=C(Cl)CC3,inactive
9,Cc1ccc(N(CCC(=O)O)S(=O)(=O)c2cccc(C(F)(F)F)c2)cc1,31.6 µM (active)
10,CCOC(=O)N1CCC(NC(=O)C(C)n2c3ccccc3c3cnn(C)c(=O)c32)CC1 (centres undefined),28.2 µM (active)
11,CC1CC(C)CN(c2oc(-c3ccc(OCc4ccc(Cl)cc4)cc3)nc2C#N)C1 (centres undefined),inactive
12,O=S(=O)(c1cccc(C(F)(F)F)c1)N1c2ccccc2-n2cccc2C1c1cccnc1 (centres undefined),inactive
13,CCOC(=O)c1[nH]c2ccc(C)cc2c1N=C(C)N(C)C,inactive
14,COc1ccc(OCCCn2c(C)nc3cc(C)c(C)cc32)cc1,inactive
15,CCOc1cc(C2C(C(=O)OC)=CN(C3CCCC3)C=C2C(=O)OC)cc(Br)c1O,31.6 µM (active)
16,CC(=O)NC(c1cccc(F)c1)c1nc(-c2cccc(F)c2)cs1 (centres undefined),inactive
17,CC(C)n1c(-c2cccs2)nc2ccccc21,3.98 µM (active)
18,O=C(NC1CC1)c1cccc(Br)c1,inactive
19,COc1ccc(/C=N/NC(=O)c2ccc(Cl)cc2)cc1COC(C)=O,25.1 µM (active)
20,COC(=O)c1c(NC(=O)CSc2nncs2)sc2c1CCCCC2,inactive
21,CCCS(=O)(=O)NC(=O)C1(C)CCCN(C(=O)c2cc(C)on2)C1 (centres undefined),inactive
22,OC[C@@H]1CN(Cc2ccc(F)cc2)C[C@H](n2cnc3c(NC4CCCC4)ncnc32)O1,inactive
23,Clc1ccc(Cc2nnc(-c3cccs3)o2)cc1,inactive
24,CCn1c2ccccc2c2cc(NC(=O)C/C(C)=N/NC(=O)c3ccccc3N)ccc21,14.1 µM (active)
